Data published in PubChem BioAssay (NCATS).
Results filed as inconclusive are left out. The source made the active and inactive calls. Unless noted, calls come from the whole dose curve; as a rule, active = well fitted curve in the direction sought with a large enough effect; inconclusive = small, poorly fitted or top-dose-only effect, or another doubt; inactive = no such curve, though single readings can be large; an effect the other way counts as inactive or inconclusive.

Assays:
[1] = biological target: ATP-dependent 6-phosphofructokinase (Trypanosoma brucei brucei) (UniProt O15648); assay: qHTS Assay to Find Inhibitors of T. brucei phosphofructokinase: hit validation (AID 492961);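 note: luminescence reports ADP formed as PFK phosphorylates fructose-6-phosphate with ATP; % is set by controls: 0 for no effect and ±100 for the full control effect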
Outline: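 Reaction: 0.1 M triethanolamine pH 8.0, 5 mM MgCl2, F6P 0.5 mM, ATP 0.1 mM, PFK 1.25 nM, 45 min RT. Read-out: ADP-Glo luminescence. Analysis: concentration-response fits, classed by r2 and efficacy.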

[2] = biological target: Ubiquitin carboxyl-terminal hydrolase 1 (Homo sapiens) (UniProt O94782); assay: Inhibitors of USP1/UAF1: Pilot qHTS (AID 504865);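 note: rhodamine fluorescence freed from ubiquitin-rhodamine substrate followed over time; top concentration of the series differs between compounds; % is set by controls: 0 for no effect and ±100 for the full control effect; nearly all actives have a fitted effect of over 35% in size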
Outline: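 Kinetic fluorescence assay: 1nM USP1/UAF1, 15 min compound preincubation, then 150nM Ub-Rho; 480/540 nm.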

[3] = biological target: Luciferin 4-monooxygenase (Photinus pyralis) (UniProt P08659); assay: Biochemical firefly luciferase enzyme assay for NPC (AID 624030);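 note: purified P. pyralis luciferase at 10 nM with luciferin and ATP substrate; 0% = DMSO and -100% = full luciferase inhibition by PTC124 control; nearly all actives have a fitted effect of over 70% in size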
Outline: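 Counter-screen for direct inhibition of the luciferase enzyme by approved-drug library compounds, run at 10 nM enzyme in 50 mM Tris acetate (final). Luminescence was read within 5 min of enzyme-buffer addition and normalized to PTC124 versus DMSO (0%).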

[4] = S16 Schwann cell PMP22 intronic element firefly luciferase assay (AID 624032);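 note: plate controls were DMSO for no effect and PTC124 positive control mean for full effect; nearly all actives have a fitted effect of over 30% in size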
Outline: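 Rat S16 Schwann cells stably carrying a PMP22 intronic element-driven Fluc reporter were seeded overnight, then exposed to compounds for 24 h at 37 °C. Luminescence was normalized to PTC124 (positive control) and DMSO (0% activity).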

[5] = S16 Schwann cell PMP22 intronic element beta-lactamase assay (AID 624044; calls by dose curve;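 note: 0% = DMSO and -100% = potassium clavulanate positive control; nearly all actives have a fitted effect of over 15% in size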); settings: S16 rat Schwann cells, PMP22 element beta-lactamase FRET, 24 h; ratio activity, negative = inhibition: at 38.3 µM (top of the series)
Outline: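 Rat S16 Schwann cells with beta-Lac driven by a PMP22 intronic element, compound-treated 24 h at 37 °C. LiveBLAzer FRET B/G read: 460 nm normalized to potassium clavulanate vs DMSO; 535 nm FRET as viability; concentration-effect curves classified.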

[6] = qHTS profiling for inhibitors of Plasmodium falciparum proliferation (AID 504749);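 note: 0% = DMSO vehicle and full inhibition = artemisinin control; nearly all actives have a fitted effect of over 60% in size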; settings: P. falciparum in erythrocytes, SYBR Green DNA, 72 h, at 28.7 µM (top of the series)
Outline: (§1)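 P. falciparum-infected erythrocytes (0.3% parasitemia, 2.5% hematocrit final) were exposed to compounds for 72 h at 37 C in 5% CO2, then lysed with SYBR Green buffer overnight at room temperature; parasite DNA fluorescence was normalized to artemisinin and DMSO controls.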

3D7 = assay: as above; settings: P. falciparum in erythrocytes, SYBR Green DNA, 72 h; series mostly up to 28.7 µM
Outline: as §1

AA1029 = assay: as above; settings: P. falciparum in erythrocytes, SYBR Green DNA, 72 h; series mostly up to 28.7 µM
Outline: as §1

AS120 = assay: as above; settings: P. falciparum in erythrocytes, SYBR Green DNA, 72 h; series mostly up to 28.7 µM
Outline: as §1

ATS189 = assay: as above; settings: P. falciparum in erythrocytes, SYBR Green DNA, 72 h; series mostly up to 28.7 µM
Outline: as §1

ATS95 = assay: as above; settings: P. falciparum in erythrocytes, SYBR Green DNA, 72 h; series mostly up to 28.7 µM
Outline: as §1

C2A = assay: as above; settings: P. falciparum in erythrocytes, SYBR Green DNA, 72 h; series mostly up to 28.7 µM
Outline: as §1

CP185 = assay: as above; settings: P. falciparum in erythrocytes, SYBR Green DNA, 72 h; series mostly up to 28.7 µM
Outline: as §1

CP191 = assay: as above; settings: P. falciparum in erythrocytes, SYBR Green DNA, 72 h; series mostly up to 28.7 µM
Outline: as §1

CP192 = assay: as above; settings: P. falciparum in erythrocytes, SYBR Green DNA, 72 h; series mostly up to 28.7 µM
Outline: as §1

CP194 = assay: as above; settings: P. falciparum in erythrocytes, SYBR Green DNA, 72 h; series mostly up to 28.7 µM
Outline: as §1

CP201 = assay: as above; settings: P. falciparum in erythrocytes, SYBR Green DNA, 72 h; series mostly up to 28.7 µM
Outline: as §1

CP203 = assay: as above; settings: P. falciparum in erythrocytes, SYBR Green DNA, 72 h; series mostly up to 28.7 µM
Outline: as §1

CP211 = assay: as above; settings: P. falciparum in erythrocytes, SYBR Green DNA, 72 h; series mostly up to 28.7 µM
Outline: as §1

CP215 = assay: as above; settings: P. falciparum in erythrocytes, SYBR Green DNA, 72 h; series mostly up to 28.7 µM
Outline: as §1

CP217 = assay: as above; settings: P. falciparum in erythrocytes, SYBR Green DNA, 72 h; series mostly up to 28.7 µM
Outline: as §1

CP237 = assay: as above; settings: P. falciparum in erythrocytes, SYBR Green DNA, 72 h; series mostly up to 28.7 µM
Outline: as §1

CP238 = assay: as above; settings: P. falciparum in erythrocytes, SYBR Green DNA, 72 h; series mostly up to 28.7 µM
Outline: as §1

CP247 = assay: as above; settings: P. falciparum in erythrocytes, SYBR Green DNA, 72 h; series mostly up to 28.7 µM
Outline: as §1

CP250 = assay: as above; settings: P. falciparum in erythrocytes, SYBR Green DNA, 72 h; series mostly up to 28.7 µM
Outline: as §1

CP252 = assay: as above; settings: P. falciparum in erythrocytes, SYBR Green DNA, 72 h; series mostly up to 28.7 µM
Outline: as §1

CP256 = assay: as above; settings: P. falciparum in erythrocytes, SYBR Green DNA, 72 h; series mostly up to 28.7 µM
Outline: as §1

CP260 = assay: as above; settings: P. falciparum in erythrocytes, SYBR Green DNA, 72 h; series mostly up to 28.7 µM
Outline: as §1

CP262 = assay: as above; settings: P. falciparum in erythrocytes, SYBR Green DNA, 72 h; series mostly up to 28.7 µM
Outline: as §1

CP265 = assay: as above; settings: P. falciparum in erythrocytes, SYBR Green DNA, 72 h; series mostly up to 28.7 µM
Outline: as §1

CP266 = assay: as above; settings: P. falciparum in erythrocytes, SYBR Green DNA, 72 h; series mostly up to 28.7 µM
Outline: as §1

CP268 = assay: as above; settings: P. falciparum in erythrocytes, SYBR Green DNA, 72 h; series mostly up to 28.7 µM
Outline: as §1

CP269 = assay: as above; settings: P. falciparum in erythrocytes, SYBR Green DNA, 72 h; series mostly up to 28.7 µM
Outline: as §1

CP286 = assay: as above; settings: P. falciparum in erythrocytes, SYBR Green DNA, 72 h; series mostly up to 28.7 µM
Outline: as §1

CP291 = assay: as above; settings: P. falciparum in erythrocytes, SYBR Green DNA, 72 h; series mostly up to 28.7 µM
Outline: as §1

CP297 = assay: as above; settings: P. falciparum in erythrocytes, SYBR Green DNA, 72 h; series mostly up to 28.7 µM
Outline: as §1

CP305 = assay: as above; settings: P. falciparum in erythrocytes, SYBR Green DNA, 72 h; series mostly up to 28.7 µM
Outline: as §1

CP315 = assay: as above; settings: P. falciparum in erythrocytes, SYBR Green DNA, 72 h; series mostly up to 28.7 µM
Outline: as §1

CP325 = assay: as above; settings: P. falciparum in erythrocytes, SYBR Green DNA, 72 h; series mostly up to 28.7 µM
Outline: as §1

CP329 = assay: as above; settings: P. falciparum in erythrocytes, SYBR Green DNA, 72 h; series mostly up to 28.7 µM
Outline: as §1

CP335 = assay: as above; settings: P. falciparum in erythrocytes, SYBR Green DNA, 72 h; series mostly up to 28.7 µM
Outline: as §1

DFO2036 = assay: as above; settings: P. falciparum in erythrocytes, SYBR Green DNA, 72 h; series mostly up to 28.7 µM
Outline: as §1

DIV14 = assay: as above; settings: P. falciparum in erythrocytes, SYBR Green DNA, 72 h; series mostly up to 28.7 µM
Outline: as §1

DIV30 = assay: as above; settings: P. falciparum in erythrocytes, SYBR Green DNA, 72 h; series mostly up to 28.7 µM
Outline: as §1

Dd2 = assay: as above; settings: P. falciparum in erythrocytes, SYBR Green DNA, 72 h; series mostly up to 28.7 µM
Outline: as §1

ECU = assay: as above; settings: P. falciparum in erythrocytes, SYBR Green DNA, 72 h; series mostly up to 28.7 µM
Outline: as §1

FAB9 = assay: as above; settings: P. falciparum in erythrocytes, SYBR Green DNA, 72 h; series mostly up to 28.7 µM
Outline: as §1

GB4 = assay: as above; settings: P. falciparum in erythrocytes, SYBR Green DNA, 72 h; series mostly up to 28.7 µM
Outline: as §1

HB3 = assay: as above; settings: P. falciparum in erythrocytes, SYBR Green DNA, 72 h; series mostly up to 28.7 µM
Outline: as §1

ICS = assay: as above; settings: P. falciparum in erythrocytes, SYBR Green DNA, 72 h; series mostly up to 28.7 µM
Outline: as §1

JCK = assay: as above; settings: P. falciparum in erythrocytes, SYBR Green DNA, 72 h; series mostly up to 28.7 µM
Outline: as §1

N140 = assay: as above; settings: P. falciparum in erythrocytes, SYBR Green DNA, 72 h; series mostly up to 28.7 µM
Outline: as §1

P93_24 = assay: as above; settings: P. falciparum in erythrocytes, SYBR Green DNA, 72 h; series mostly up to 28.7 µM
Outline: as §1

P94_40 = assay: as above; settings: P. falciparum in erythrocytes, SYBR Green DNA, 72 h; series mostly up to 28.7 µM
Outline: as §1

PAD = assay: as above; settings: P. falciparum in erythrocytes, SYBR Green DNA, 72 h; series mostly up to 28.7 µM
Outline: as §1

PC15 = assay: as above; settings: P. falciparum in erythrocytes, SYBR Green DNA, 72 h; series mostly up to 28.7 µM
Outline: as §1

PC26 = assay: as above; settings: P. falciparum in erythrocytes, SYBR Green DNA, 72 h; series mostly up to 28.7 µM
Outline: as §1

PC49 = assay: as above; settings: P. falciparum in erythrocytes, SYBR Green DNA, 72 h; series mostly up to 28.7 µM
Outline: as §1

SC27B = assay: as above; settings: P. falciparum in erythrocytes, SYBR Green DNA, 72 h; series mostly up to 28.7 µM
Outline: as §1

TAB109 = assay: as above; settings: P. falciparum in erythrocytes, SYBR Green DNA, 72 h; series mostly up to 28.7 µM
Outline: as §1

TAB113 = assay: as above; settings: P. falciparum in erythrocytes, SYBR Green DNA, 72 h; series mostly up to 28.7 µM
Outline: as §1

TAB165 = assay: as above; settings: P. falciparum in erythrocytes, SYBR Green DNA, 72 h; series mostly up to 28.7 µM
Outline: as §1

W2 = assay: as above; settings: P. falciparum in erythrocytes, SYBR Green DNA, 72 h; series mostly up to 28.7 µM
Outline: as §1

Chain of ATP-dependent 6-phosphofructokinase (Trypanosoma brucei brucei) (O15648 whole entry, looked up): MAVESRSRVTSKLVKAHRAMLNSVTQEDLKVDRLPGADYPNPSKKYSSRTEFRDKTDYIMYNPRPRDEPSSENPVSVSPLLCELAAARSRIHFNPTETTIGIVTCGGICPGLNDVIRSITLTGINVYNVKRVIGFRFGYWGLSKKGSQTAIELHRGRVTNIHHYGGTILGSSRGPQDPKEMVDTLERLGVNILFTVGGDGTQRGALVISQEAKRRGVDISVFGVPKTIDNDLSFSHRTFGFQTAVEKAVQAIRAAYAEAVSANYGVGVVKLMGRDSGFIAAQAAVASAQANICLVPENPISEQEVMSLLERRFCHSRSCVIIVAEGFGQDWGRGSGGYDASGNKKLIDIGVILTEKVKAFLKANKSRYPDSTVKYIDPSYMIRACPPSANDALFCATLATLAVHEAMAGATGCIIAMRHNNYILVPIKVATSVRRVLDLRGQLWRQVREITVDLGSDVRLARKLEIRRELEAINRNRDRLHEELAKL
Chain of Ubiquitin carboxyl-terminal hydrolase 1 (Homo sapiens) (O94782 whole entry, looked up): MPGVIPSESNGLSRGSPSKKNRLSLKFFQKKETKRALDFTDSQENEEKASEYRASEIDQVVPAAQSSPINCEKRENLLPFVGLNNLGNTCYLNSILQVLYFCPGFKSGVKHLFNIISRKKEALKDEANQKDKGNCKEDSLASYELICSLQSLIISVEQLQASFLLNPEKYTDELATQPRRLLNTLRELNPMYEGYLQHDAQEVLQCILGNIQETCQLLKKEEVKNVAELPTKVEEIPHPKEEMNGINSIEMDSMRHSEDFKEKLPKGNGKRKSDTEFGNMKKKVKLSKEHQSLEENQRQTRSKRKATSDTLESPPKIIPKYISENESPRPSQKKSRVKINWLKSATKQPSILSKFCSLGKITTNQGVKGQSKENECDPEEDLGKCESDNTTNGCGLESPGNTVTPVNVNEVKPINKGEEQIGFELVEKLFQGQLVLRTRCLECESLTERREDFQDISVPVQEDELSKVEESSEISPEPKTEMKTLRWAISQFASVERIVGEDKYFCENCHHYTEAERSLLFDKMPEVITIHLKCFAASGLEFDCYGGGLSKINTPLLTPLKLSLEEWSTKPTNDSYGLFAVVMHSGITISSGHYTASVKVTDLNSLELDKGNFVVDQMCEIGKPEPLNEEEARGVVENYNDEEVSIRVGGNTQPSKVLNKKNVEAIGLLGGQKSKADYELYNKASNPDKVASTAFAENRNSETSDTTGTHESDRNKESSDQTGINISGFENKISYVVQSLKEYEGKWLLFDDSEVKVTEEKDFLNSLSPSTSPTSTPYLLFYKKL
Chain of Luciferin 4-monooxygenase (Photinus pyralis) (P08659 whole entry, looked up): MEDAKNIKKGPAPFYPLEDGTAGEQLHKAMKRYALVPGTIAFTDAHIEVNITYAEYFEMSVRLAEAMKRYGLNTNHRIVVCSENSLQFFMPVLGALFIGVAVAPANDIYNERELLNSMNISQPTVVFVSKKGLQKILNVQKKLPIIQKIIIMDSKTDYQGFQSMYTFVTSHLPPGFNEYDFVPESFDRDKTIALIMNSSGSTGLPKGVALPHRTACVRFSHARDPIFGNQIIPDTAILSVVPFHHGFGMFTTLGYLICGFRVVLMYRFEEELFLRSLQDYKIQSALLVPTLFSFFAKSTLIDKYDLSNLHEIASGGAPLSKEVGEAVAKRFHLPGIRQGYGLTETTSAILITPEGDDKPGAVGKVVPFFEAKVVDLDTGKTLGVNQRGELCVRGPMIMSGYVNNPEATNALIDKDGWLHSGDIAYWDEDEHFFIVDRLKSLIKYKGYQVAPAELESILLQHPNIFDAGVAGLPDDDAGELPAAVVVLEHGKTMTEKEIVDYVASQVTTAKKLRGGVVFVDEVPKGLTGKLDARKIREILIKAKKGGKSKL

CC(=O)Oc1ccc2c3c1OC1[C@@H](OC(C)=O)C=C[C@H]4[C@H](C2)N(C)CC[C@]314 (some centres undefined)
inactive: outcome [1] | Potency [2] | Potency [3] | Potency [4] | Potency [5] | activity, negative = inhibition ([6]; parasite line A) 15.5% | activity, negative = inhibition ([6]; parasite line B) 9.45% | Potency (3D7) | Potency (AA1029) | Potency (AS120) | Potency (ATS189) | Potency (ATS95) | Potency (C2A) | Potency (CP185) | Potency (CP191) | Potency (CP192) | Potency (CP194) | Potency (CP201) | Potency (CP203) | Potency (CP211) | Potency (CP215) | Potency (CP217) | Potency (CP237) | Potency (CP238) | Potency (CP247) | Potency (CP250) | Potency (CP252) | Potency (CP256) | Potency (CP260) | Potency (CP262) | Potency (CP265) | Potency (CP266) | Potency (CP268) | Potency (CP269) | Potency (CP286) | Potency (CP291) | Potency (CP297) | Potency (CP305) | Potency (CP315) | Potency (CP325) | Potency (CP329) | Potency (CP335) | Potency (DFO2036) | Potency (DIV14) | Potency (DIV30) | Potency (Dd2) | Potency (ECU) | Potency (FAB9) | Potency (GB4) | Potency (HB3) | Potency (ICS) | Potency (JCK) | Potency (N140) | Potency (P93_24) | Potency (P94_40) | Potency (PAD) | Potency (PC15) | Potency (PC26) | Potency (PC49) | Potency (SC27B) | Potency (TAB109) | Potency (TAB113) | Potency (TAB165) | Potency (W2)
